Screen size: about 59,000 compounds; about 6,200 (11%) were called active. Not shown: some 9% with an inconclusive outcome. No stated cut-off is given here; in the data, active means max dye-equivalent concentration above about 10 nM; inconclusive means mostly about 1.1 nM to 9.6 nM; inactive means weaker than that. The entries come from a sample that favours actives as a whole.
Assay: qHTS Assay for Spectroscopic Profiling in 4-MU Spectral Region
Details: compound autofluorescence, 340/450 nm, 4-MU equivalents; stronger effect = higher value
In short: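 Compounds in 100 mM Tris, pH 8.0, incubated 15 min at room temperature, then fluorescence read at 340 nm excitation/450 nm emission. Signal converted to 4-MU dye-equivalent concentration using an on-plate six-point 4-MU standard curve.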
In the case of `c1n[nH]c(NCc2ccc3c(c2)OCO3)n1`, the max dye-equivalent concentration is reported as “inactive”.
In the case of `O=C(c1cc(C(F)(F)F)cc(C(F)(F)F)c1)N1CCC2(CCCN(Cc3ccncc3)C2)CC1`, the max dye-equivalent concentration is reported as “inactive”.
With `CCOC(=O)c1oc2ccccc2c1NC(=O)c1cccs1` the max dye-equivalent concentration was 18 nM (active).
For `COc1cc(-c2nnc(Cn3cc(C(F)(F)F)ccc3=O)o2)cc(OC)c1OC`, the max dye-equivalent concentration was “inactive”.
With `CCCNS(=O)(=O)c1ccc(CCC(=O)NCc2cccnc2)cc1` the max dye-equivalent concentration was “inactive”.
In the case of `O=C1CCCc2c1[nH]c1ccc(Br)cc21`, the max dye-equivalent concentration is reported as “inactive”.
In the case of `CC(Nc1nc(N2CCCC2)nc2ccccc12)c1ccccc1` (stereo not drawn), the max dye-equivalent concentration is reported as 150 nM (active).
In the case of `O=C(CN1C(=O)CCS(=O)(=O)c2ccccc21)NCc1ccc(F)cc1`, the max dye-equivalent concentration is reported as “inactive”.
With `O=C(Nc1ccc(-c2nnc(-c3ccccc3)o2)cc1)C1CCCO1` (stereo not drawn) the max dye-equivalent concentration was “inactive”.
For `O=S(=O)(c1cccs1)N1CCc2ccccc2C1`, the max dye-equivalent concentration was “inactive”.
In the case of `CC(Sc1sc(=S)sc1SC(C)C(=O)O)C(=O)O` (stereo not drawn), the max dye-equivalent concentration is reported as “inactive”.
With `CC1CN(C2CCCCC2)c2nc3c(c(=O)n(C)c(=O)n3C)n2C1` (stereo not drawn) the max dye-equivalent concentration was “inactive”.
With `O=C1NC(c2ccncc2)Nc2sc3c(c21)CCCC3` (stereo not drawn) the max dye-equivalent concentration was 59 nM (active).
In the case of `COC(=O)COc1ccc(S(=O)(=O)Nc2ccc(NC(C)=O)cc2)cc1`, the max dye-equivalent concentration is reported as “inactive”.
In the case of `COc1ccc(OCC(=O)N2CCN(C(=O)COc3ccccc3)CC2)cc1`, the max dye-equivalent concentration is reported as “inactive”.
In the case of `CC1(C)CCCC2=C1CC1C(=O)N(c3ccccc3)C(=O)C1C2` (stereo not drawn), the max dye-equivalent concentration is reported as “inactive”.
For `Cc1cc(=O)[nH]c(SCC(=O)N2c3ccccc3CC2C)n1` (stereo not drawn), the max dye-equivalent concentration was “inactive”.
With `COc1ccc(N2CCN(C(=O)CSc3ncnc4c3cnn4-c3ccc(OC)cc3)CC2)cc1` the max dye-equivalent concentration was “inactive”.
For `COc1cccc(C(=O)Nc2c3c(nn2-c2cccc(C)c2C)CS(=O)(=O)C3)c1OC`, the max dye-equivalent concentration was “inactive”.
With `O=C(Nc1ccc2c(c1)nc1n2CCCCC1)c1cc(S(=O)(=O)N2CCOCC2)ccc1Cl` the max dye-equivalent concentration was “inactive”.
In the case of `O=C(O)[C@@H](O)Cc1ccccn1`, the max dye-equivalent concentration is reported as “inactive”.
For `CCOc1ccc(Nc2oc(Cc3ccccc3)nc2C#N)cc1`, the max dye-equivalent concentration was “inactive”.
For `CCCN1C2=C(C(=O)CCC2)C(c2ccc(O)c(Br)c2)C2=C1CCCC2=O`, the max dye-equivalent concentration was 78 nM (active).
In the case of `COc1cccc(-c2nc(S(=O)(=O)c3ccccc3)c(N3CCOCC3)o2)c1`, the max dye-equivalent concentration is reported as “inactive”.
With `CCn1c(Cc2ccccc2)nnc1SCc1nc2ccccc2c(=O)[nH]1` the max dye-equivalent concentration was “inactive”.
For `O=C1c2cccnc2C(Nc2ccc(S(=O)(=O)N3CCCCCC3)cc2)N1Cc1ccccc1` (stereo not drawn), the max dye-equivalent concentration was “inactive”.
For `COc1cc(OC)cc(C(=O)NCCSCc2ccco2)c1`, the max dye-equivalent concentration was “inactive”.
In the case of `CC(=O)Nc1ccn(Cc2c(F)cccc2Cl)n1`, the max dye-equivalent concentration is reported as “inactive”.
With `CCCC(=O)Nc1ccc(Cl)c(NC(=O)c2ccc(Br)o2)c1` the max dye-equivalent concentration was “inactive”.
For `COc1ccccc1CNc1cc(-c2ccccc2CN(C)C)ncn1`, the max dye-equivalent concentration was “inactive”.
With `CCCCCN(C(=O)NC(=O)Nc1ccccc1OC)S(C)(=O)=O` the max dye-equivalent concentration was “inactive”.
In the case of `O=C(NC1CCCCC1)n1c(=O)oc2cc(S(=O)(=O)N3CCCCC3)ccc21`, the max dye-equivalent concentration is reported as “inactive”.
In the case of `CC(=O)N1CCN(C(=O)Nc2cccc(C(F)(F)F)c2)CC1`, the max dye-equivalent concentration is reported as “inactive”.
For `O=C(Nc1nn(Cc2ccccc2F)cc1Br)c1cccs1`, the max dye-equivalent concentration was “inactive”.
For `CC(C)Cc1ccc(S(=O)(=O)N2CCN(C(=O)c3ccco3)CC2)cc1`, the max dye-equivalent concentration was “inactive”.
For `CCOC(=O)c1csc(NC(=O)c2ccc(S(=O)(=O)N3CCCC3)cc2)n1`, the max dye-equivalent concentration was “inactive”.
For `COc1ccc(C(=O)N2CCC3(CCCN(C(c4ccccc4)c4ccccc4)C3)CC2)cc1`, the max dye-equivalent concentration was “inactive”.
With `COC(=O)CCSc1nccn1Cc1ccccc1` the max dye-equivalent concentration was “inactive”.
In the case of `COc1ccc2oc(C)c(NC(C)=O)c2c1`, the max dye-equivalent concentration is reported as “inactive”.
In the case of `COc1cccc(Cn2c(=O)c(-c3ccccc3)nc3cnc(OC)nc32)c1`, the max dye-equivalent concentration is reported as “inactive”.
In the case of `CCCc1[nH]nc2c1C(c1c(C)nn(-c3ccccc3)c1Cl)C(C#N)=C(N)O2` (stereo not drawn), the max dye-equivalent concentration is reported as “inactive”.
In the case of `COc1ccc(C)cc1NC(=O)c1[nH]c(C)c(C(C)=O)c1C`, the max dye-equivalent concentration is reported as “inactive”.
In the case of `CCOC(=O)c1[nH]cnc1C(=O)NC1CCCCC1`, the max dye-equivalent concentration is reported as “inactive”.
For `CCOc1ccc2[nH]c(=O)c(CN(Cc3nnnn3CCc3ccccc3)CC3CCCO3)cc2c1` (stereo not drawn), the max dye-equivalent concentration was 76 nM (active).
In the case of `Nc1ccc2[nH]cc(CCC(=O)O)c2c1`, the max dye-equivalent concentration is reported as “inactive”.
For `Cc1cc(N2CCCCC2)nc2ccc(Cc3ccc4nc(N5CCCCC5)cc(C)c4c3)cc12`, the max dye-equivalent concentration was 45 nM (active).
For `CC(C)OC(=O)C(C#N)c1nc2ccccc2nc1N1CCN(Cc2ccc3c(c2)OCO3)CC1` (stereo not drawn), the max dye-equivalent concentration was 110 nM (active).
With `Cc1cc(=O)n2c3c(cccc13)CCC2` the max dye-equivalent concentration was “inactive”.
For `O=c1c2ccccc2nnn1CSc1nc2sc3c(c2c(=O)n1CC1CCCO1)CCC3` (stereo not drawn), the max dye-equivalent concentration was “inactive”.
With `COc1ccc(-c2noc(CN(C)S(=O)(=O)c3ccc(C)cc3)n2)cc1` the max dye-equivalent concentration was “inactive”.
In the case of `Cc1ccc2cccc(O)c2[n+]1[O-]`, the max dye-equivalent concentration is reported as 17 nM (active).
With `c1ccc2c(c1)OCC(c1nn3cnnc3s1)O2` (stereo not drawn) the max dye-equivalent concentration was “inactive”.
For `CC(C)NC(=O)N1CC[C@@]2(CCCN(C(=O)c3cccn3C)C2)C1`, the max dye-equivalent concentration was “inactive”.
For `COc1ccccc1NC(=O)c1ccc(C)s1`, the max dye-equivalent concentration was “inactive”.
With `O=C(NC1CCCCC1)c1ccc2c(=O)n(CC3CCCO3)c(=O)[nH]c2c1` (stereo not drawn) the max dye-equivalent concentration was 16 nM (active).
In the case of `Nc1nnnn1/N=C/c1cccs1`, the max dye-equivalent concentration is reported as “inactive”.
In the case of `CC1CCc2c(sc3c2C2=NS(=O)(=O)CCN2C=N3)C1` (stereo not drawn), the max dye-equivalent concentration is reported as 26 nM (active).
In the case of `CCCCNC(=O)CSc1nnc(-c2ccco2)n1C`, the max dye-equivalent concentration is reported as “inactive”.
With `CCNc1ncc2nc(CCc3ccccc3)c(=O)n(-c3ccc(OC)cc3)c2n1` the max dye-equivalent concentration was 12 nM (active).
For `Cc1cc(Cl)c(S(=O)(=O)NCc2cccnc2)cc1OCC(N)=O`, the max dye-equivalent concentration was “inactive”.
In the case of `Cc1csc(NC(=O)CN2CCCCCC2)n1`, the max dye-equivalent concentration is reported as “inactive”.
With `COc1ccc(C(=O)N(Cc2ccc(N(C)C)cc2)C2CCS(=O)(=O)C2)cc1` (stereo not drawn) the max dye-equivalent concentration was “inactive”.
For `c1ccc2c(CNn3cnnc3)cccc2c1`, the max dye-equivalent concentration was “inactive”.
With `Cc1ccc(NC(=O)CCN2CCc3ccccc3C2)cc1` the max dye-equivalent concentration was “inactive”.
For `CC1Cc2ccccc2N1C(=O)CSc1nc2ccccc2o1` (stereo not drawn), the max dye-equivalent concentration was “inactive”.
With `CC(C)C1Cc2c(sc3c2c(=O)n(-c2ccccc2)c2nncn32)CO1` (stereo not drawn) the max dye-equivalent concentration was “inactive”.
For `N#CCSc1nc2ccccc2c(=O)n1-c1ccccc1`, the max dye-equivalent concentration was “inactive”.
With `O=C(c1cc(C(F)(F)F)cc(C(F)(F)F)c1)N1CCC2(CCCN(c3ccccn3)C2)CC1` the max dye-equivalent concentration was “inactive”.
